In PubChem BioAssay (Tox21) one finds Potency data, which are given here for 20 compounds.

Inconclusive results are not listed. Entries that show only a call come without a potency. The source made the active and inactive calls. Calls follow the shape of the dose curve; as a rule, active = well fitted activation curve with a large enough effect in the signal ratio in the repeat runs (not every such curve was filed as active); inconclusive = weak or mixed curves; inactive = flat fitted curve, though single readings scatter; the % refers to the signal ratio.
Potency is read from the fitted curve at half-maximal effect.

The nature of this assay: p53 small molecule agonists, cell-based qHTS assay (AID 1963582). Particulars: HCT-116 p53RE-bla reporter, beta-lactamase FRET ratio, 16 h; series mostly up to 66 µM. In short, it runs like this: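 Cells carrying a p53-responsive bla reporter are treated with test compounds for 16 h at 37 C; beta-lactamase activity is then detected with LiveBLAzer B/G FRET substrate after 2 h at room temperature.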
Consider `CCCCCCOC(=O)c1ccc(O)cc1`, for which the Potency entry is “inactive”.
To `CCCCCCC(C)OC(=O)COc1nc(F)c(Cl)c(N)c1Cl` (stereo not given) belongs “inactive”; to `CCC(CN)=C(c1ccccc1)c1ccccc1`, “inactive”; to `CC1(O)CSC(C)(O)CS1` (stereo not given), “inactive”.
For the compound `CC(=O)NCCCS(=O)(=O)O`, the Potency entry is “inactive”.
As to `Nc1cccnc1N`, the Potency entry is “inactive”.
To `O=[N+]([O-])c1ccc(O)cc1` belongs “inactive”; to `Cc1ccc(N/N=c2\c(=O)cc/c(=N\Nc3ccc(S(=O)(=O)O)cc3)c2=O)c(C)c1`, “inactive”; to `CC(C)(C)c1ccc(C(=O)O)cc1`, “inactive”.
Take `CCOC(=O)COc1ccc2c(C)c(CCN(CC)CC)c(=O)oc2c1Cl`: the Potency entry is “inactive”.
`CCOC(=O)COc1ccc2c(c1)CC(NCC(O)c1cccc(Cl)c1)CC2` (stereo not given): the Potency entry was “inactive”.
Next, `CCc1ccc(O)c(C(C)(C)C)c1`: “inactive”.
With `C[C@@H](c1ncncc1F)C(O)(Cn1cncn1)c1ccc(F)cc1F` (stereo not given in full), the Potency entry is “inactive”.
As to `NC(N)=N/N=C/c1c(Cl)cccc1Cl`, the Potency result was “inactive”.
To `O=C(CC(=O)C(F)(F)F)c1ccccc1` belongs “inactive”.
To `NCCc1cnc[nH]1` belongs “inactive”; to `CO[C@@]12[C@H](COC(N)=O)C3=C(C(=O)C(C)=C(N)C3=O)N1C[C@@H]1N[C@@H]12`, 15.8 µM (active); to `Oc1ccc(-c2ccccc2)c(Cl)c1`, “inactive”.
Next, `OC(CCN1CCCCC1)(c1ccccc1)C1CC2C=CC1C2` (stereo not given): “inactive”; `CC(C)C=O`: “inactive”.
